# High-throughput results from PubChem BioAssay.
# PABP1 MLLE inh = inhibitors of microRNA-mediated deadenylation, human PABP1 MLLE binding; P11940; GST-MLLE / FITC-PAM2 fluorescence polarization; inhibition, % at 20 µM; 360,000 tested, 0.36% active; in the data active = inhibition above about 35%, passing the limit was not always enough
# Target sequence (P11940 whole entry, looked up): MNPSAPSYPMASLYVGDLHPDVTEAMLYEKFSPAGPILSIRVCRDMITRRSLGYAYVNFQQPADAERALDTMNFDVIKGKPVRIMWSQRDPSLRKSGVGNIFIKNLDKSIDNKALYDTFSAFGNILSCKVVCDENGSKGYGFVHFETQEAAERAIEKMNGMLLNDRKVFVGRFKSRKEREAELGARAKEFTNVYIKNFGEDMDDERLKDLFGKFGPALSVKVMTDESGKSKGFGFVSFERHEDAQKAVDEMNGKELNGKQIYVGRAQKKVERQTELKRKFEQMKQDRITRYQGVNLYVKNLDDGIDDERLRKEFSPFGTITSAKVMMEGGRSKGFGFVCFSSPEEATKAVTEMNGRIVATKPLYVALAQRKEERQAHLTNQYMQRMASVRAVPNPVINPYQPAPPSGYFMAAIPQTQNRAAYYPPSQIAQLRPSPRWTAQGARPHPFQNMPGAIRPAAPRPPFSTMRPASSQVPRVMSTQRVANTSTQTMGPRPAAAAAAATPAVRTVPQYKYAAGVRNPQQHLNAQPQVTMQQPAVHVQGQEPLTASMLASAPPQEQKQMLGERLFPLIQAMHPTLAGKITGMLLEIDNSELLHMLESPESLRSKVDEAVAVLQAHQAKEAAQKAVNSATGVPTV
# PABP FP inh = PABP-poly(A) binding inhibition. P11940. PABP-poly(A) RNA binding, fluorescence polarization. AID 2014. calls only at 35 µM. 290,000 tested, 1% active;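 also: calls also rest on retests at 20 µM and on dose response follow-up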
# eIF4E 4G PPI = blocks eIF4E binding to eIF4G; 220,000 tested, 0.37% active; TR-FRET eIF4E-eIF4GI(517-606) binding, 2 h; P63073+Q04637; inhibition, % at 21.7 µM;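 active = inhibition above about 30%, limit read from the data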
# 14-3-3 Bad PPI = disrupts binding of bovine 14-3-3 zeta to phospho-Bad peptide; P63103; 220,000 tested, 0.71% active; TR-FRET 14-3-3zeta/Dy647-pBad peptide displacement, 1 h; AID 781; inhibition, % at 21.7 µM;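 active = inhibition above about 70%, limit read from the data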
# eIF4H inh = inhibitors of RNA binding by human eIF4H; Q15056; eIF4H fluorescence polarization binding assay; inhibition, % at 35 µM; 290,000 tested, 0.94% active;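 also: calls also rest on retests at 20 µM and on dose response follow-up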
# Numbers stand for hits; i = inactive; ? = inconclusive; nt = no result shown; + = active, no number; [ ] = another dose, or the depositor's remark. An excerpt weighted towards active compounds, which were near 1.9% of everything screened. Unless noted, no rule for the calls is given here.
SMILES,PABP1 MLLE inh,PABP FP inh,eIF4E 4G PPI,14-3-3 Bad PPI,eIF4H inh
COc1ccccc1CNC(=O)COC(=O)c1cc2ccccc2o1,i,nt,nt,nt,nt
Cc1cc(C)nc(NC(=S)NC(=O)c2ccccc2F)n1,i,nt,nt,nt,nt
O=C(Nc1ccc2nc(-c3ccco3)[nH]c2c1)c1ccco1,i,+,i,i,i
CCOC(=O)C1=C(C)N(C)C(=O)NC1c1c(C)nn(-c2ccc(C)cc2)c1Cl (centres undefined),i,i,i,i,i
COc1ccc(CCCNC(=O)C2Cc3c(-c4cccc(C(C)=O)c4)ccnc3O2)cc1 (centres undefined),i,nt,nt,nt,nt
CCOC(=O)CSc1nc(C)cc(=O)[nH]1,i,i,i,i,i
CCOC(=O)C1=C(C)NC(=O)NC1c1ccco1 (centres undefined),i,i,i,i,i
Cc1ccc2nc(N(CCN(C)C)C(=O)C3CCN(S(=O)(=O)c4cccs4)CC3)sc2c1,i,nt,nt,nt,nt
O=C(C1CCC(=O)N(C2CC2)C1)N1CCN(c2cccc(Cl)c2)CC1 (centres undefined),i,i,nt,nt,i
CN(C)CC/C=C1/c2ccccc2COc2ccccc21,nt,i,i,i,i
CCN(CC)CCN(C)Cc1ccc(Br)cc1,i,i,i,76,i
CCOC(=O)C1=C(COC(=O)c2ccc(Cl)nc2)NC(=O)NC1C (centres undefined),i,nt,nt,nt,nt
CC1(C)Oc2ccc3ccc(=O)oc3c2C(N2CCCCC2)C1O (centres undefined),i,i,i,i,42
N#Cc1c(-c2ccco2)cc(-c2cccnc2)nc1N,i,+,i,i,96
CCC(C)NC(=S)Nc1ccc(C(=O)OC)cc1 (centres undefined),i,i,i,i,i
CCN(c1ccccc1)c1nc(Cl)nc2c1cnn2C,i,nt,nt,nt,nt
Cn1c2ccccc2c2cc(/C=N/NC(=O)c3cc(O)ccc3O)ccc21,i,+,nt,nt,86
CCCCN1C(=O)C(C(=O)OCc2ccccc2)CC2=C1CCCC2=O (centres undefined),i,nt,nt,nt,nt
Cc1ccc(N2C(=O)CC(Sc3nccc(C)n3)C2=O)cc1 (centres undefined),i,i,nt,nt,i
CSc1ccc(NC(=O)C2(C)CCN2C(=O)c2sccc2C)cc1 (centres undefined),i,nt,nt,nt,nt
O=c1c2sccc2nc(SCc2ccc([N+](=O)[O-])cc2)n1Cc1ccccn1,i,i,i,i,i
CCOC(=O)CCCNC(=O)CCNC(=O)c1ccc(OCC)cc1,i,+,i,i,+
O=c1[nH][nH]c2c(N=Cc3ccccc3O)ccc(F)c12,49,?,i,70,?
CCCCCCCCCCCCCCCCCCNc1ccn(C2OC(COP(=O)(O)OCC3OC(n4cc(F)c(=O)[nH]c4=O)CC3O)C(O)C2O)c(=O)n1 (centres undefined),i,nt,nt,nt,nt
CCOC(=O)CCNC(=O)N1CCCC(C(=O)c2cccc(OC(C)C)c2)C1 (centres undefined),i,i,nt,nt,i
SMILES,PABP1 MLLE inh,PABP FP inh,eIF4E 4G PPI,14-3-3 Bad PPI,eIF4H inh
CCN1C(=O)/C(=C2\SC(=S)N(c3c(C)n(C)n(-c4ccccc4)c3=O)C2=O)c2ccccc21,44,i,i,i,i
CCCCC(=O)Nc1ccc(NC(=S)NC(=O)CC(C)C)cc1OC,i,+,i,i,+
COc1ccc(CCNC(=O)CCC(=O)NC2CCCC(C)C2C)cc1OC (centres undefined),i,i,nt,nt,i
Cc1cc2nc3c(=O)[nH]c(=O)[nH]c3nc2c([N+](=O)[O-])c1N,i,i,50,73,?
CCOC(=O)NC(=O)/C(C#N)=C/c1ccc(N(C)C)cc1,i,+,i,i,i
N#CN1C2CCC1CC(O)(c1ccccc1)C2 (centres undefined),i,nt,nt,nt,nt
O=C(O)CNC(=O)CC1S/C(=N/N=C/c2ccccc2O)NC1=O (centres undefined),i,i,i,i,i
CC(=O)CSc1ccc(C(=O)O)cn1,i,i,i,i,i
CCN(CC)c1ccc(N2C(=O)/C(=C\c3cccs3)SC2=S)cc1,i,i,i,92[fluorescence artefact?],i
COc1ccc(N2C3=C(CC4=C2CC(C)(C)CC4=O)C(=O)CC(C)(C)C3)cc1,i,i,i,i,i
CCOC(=O)c1sc(N)c(C#N)c1COC(=O)CNC(=O)c1ccccc1,i,+,i,i,i
CCCCCOc1ccc(C(=O)NCCC(=O)NCCCC(=O)OCC)cc1,i,i,i,i,i
O=P(O)(COc1ccccc1)COc1ccccc1,i,i,i,72,i
CC1(CC(=O)N/N=C/c2ccc(-c3ccc(C(=O)O)cc3)o2)OCCO1,i,i,i,i,i
CC(=O)Nc1ccc(-c2ccc3nnc(C)n3n2)cc1,i,i,i,i,i
c1ccc(Cn2ncc3c(N4CCCCC4)ncnc32)cc1,i,i,i,74,i
COc1cccc(C(=O)N2CCN(C(=O)COc3ccc4ccccc4c3)CC2)c1,i,i,nt,nt,i
CC(=O)c1ccc(NC(=O)c2ccc3nc(-c4ccco4)c(-c4ccco4)nc3c2)cc1,i,+,46.7[fluorescence artefact?],i,103.4
OCCOCCN1CCN(C2=Nc3ccccc3Sc3ccccc32)CC1,i,i,i,i,i
CC(C)C(=O)N(c1ccc2oc(=O)sc2c1)S(=O)(=O)c1ccccc1,i,i,i,i,i
C[n+]1cccc(C(=O)NNC(=O)C23CC4CC(CC(C4)C2)C3)c1,i,i,i,i,i
O=C1CCNc2ccc(-c3ccccc3)cc21,i,i,i,i,i
S=C(CN1CCCC1=S)N1CCOCC1,i,nt,nt,nt,nt
O=C1NC(=O)/C(=C/c2ccc(-c3cc(C(=O)O)ccc3Cl)o2)S1,i,+,nt,nt,92
c1cncc(-c2nc3cc(Cc4ccc5oc(-c6cccnc6)nc5c4)ccc3o2)c1,nt,i,nt,nt,i
SMILES,PABP1 MLLE inh,PABP FP inh,eIF4E 4G PPI,14-3-3 Bad PPI,eIF4H inh
COc1ccc(NC(=O)NNC(=O)c2ccc3ccccc3c2O)c(OC)c1,i,i,nt,nt,i
COc1cccc(-n2c(SCC(N)=O)nc3ccccc3c2=O)c1,i,i,i,i,58
O=C(O)c1ccc(Cl)c(NC(=S)NC(=O)c2ccccc2[N+](=O)[O-])c1,46.8,i,i,i,i
O=C(CCS(=O)(=O)c1ccc(Br)cc1)N1CCCCCC1,i,i,nt,nt,94.5
CC(C)Cc1cc(C(=O)Nc2c(F)cc(F)cc2Br)no1,i,i,i,i,61
Cc1ccc2cc(CN(CCO)Cc3nnnn3Cc3ccc(F)cc3)c(=O)[nH]c2c1,i,i,i,i,i
CCc1ccc(/C=C2\SC(=S)N(CCCC(=O)NC3=NCCS3)C2=O)cc1,i,nt,nt,nt,nt
CC1CCN(CCCNC(=O)C2CC(=O)N(CCc3ccccc3)C2)CC1 (centres undefined),i,i,nt,nt,i
